KB-3-1 cytotox = qHTS assay for MDR1-selective chemotherapeutics: Primary screen using the parental adenocarcinoma cell KB-3-1; KB-3-1 viability, CellTiter-Glo ATP luminescence, 72 h; Potency, µM (highest dose often 46.1 µM), usual class: cytotoxic; 400,000 tested, 1.4% active; note: % is set by controls: 0 for no effect and ±100 for the full control effect; nearly all actives have a fitted effect of over 60% in size
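Screening of KB-3-1 cells (DMEM, 10% FBS, phenol-red free) ran from lowest to highest compound concentration; after 72 h at 37 °C viability was read luminescently and curves fitted.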
ATXN viability = Viability Counterscreen for Primary qHTS for Inhibitors of ATXN expression | 400,000 tested, 0.49% active | S2 cells (HEK-293 line with an ATXN2-luciferase reporter) viability, CellTiter-Fluor protease fluorescence, 24 h | Potency, µM (titrated, usually from 56.7 µM), most hits filed as cytotoxic; note: nearly all actives have a fitted effect of over 40% in size
KB-V1 cytotox = qHTS assay for MDR1-selective chemotherapeutics: Primary screen using the drug-selected MDR subline cells KB-V1; KB-V1 MDR cells viability, CellTiter-Glo, 72 h; Potency, µM (doses to about 46.1 µM), usual class: cytotoxic; 400,000 tested, 3.4% active; note: % is set by controls: 0 for no effect and ±100 for the full control effect; nearly all actives have a fitted effect of over 60% in size
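KB-V1 MDR subline cells in DMEM (phenol-red free, 10% FBS) exposed to compounds in qHTS concentration series for 72 h at 37 degrees C. Viability read by CellTiter-Glo luminescence; concentration-effect curves fitted after normalization and correction.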
ATXN2 expr inh = Primary qHTS for Inhibitors of ATXN expression. AID 1745845, 2022. 360,000 tested, 0.72% active. HEK-293 ATXN2-luciferase reporter, luminescence, 24 h. Potency, µM (doses to about 57 µM), without a hit: at the top dose activity change, negative = inhibition, actives largely listed as inhibitors; note: % is set by controls: 0 for no effect and ±100 for the full control effect; nearly all actives have a fitted effect of over 55% in size
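ATXN2-luciferase reporter cells (luciferase flanked by upstream and downstream ATXN2 gene portions) were treated 24 h at 37 °C with compounds at up to 57 uM. SteadyGlo luminescence gave expression; GF-AFC fluorescence gave viability.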
HT1080 IDH1KD tx = qHTS for induction of synthetic lethality in tumor cells producing 2HG: qHTS for the HT-1080-IDH1KD cell line; HT-1080 IDH1 knockdown viability, ATP luminescence, 48 h; Potency, µM (series often up to 46.1 µM), for inactives: at the highest dose activity, negative = toxicity, hits mostly cytotoxic; 360,000 tested, 2% active;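 note: 0% = DMSO wells and -100% = cell-free medium wells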
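HT-1080-IDH1KD cells (IDH1 knocked down), 750/well in RPMI with 5% FBS, treated with compound 48 h at 37 degrees C. Viability by CellTiter-Glo luminescence, normalised to DMSO and no-cell wells; concentration-response curves classed.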
HT1080-NT tox = qHTS for induction of synthetic lethality in tumor cells producing 2HG: qHTS for the HT-1080-NT fibrosarcoma cell line | 360,000 tested, 1.6% active | AID 686970, 2013 | Potency, µM (doses to about 46.1 µM), for the others: at the top dose activity, negative = less viability, hits mostly cytotoxic | HT-1080-NT fibrosarcoma viability, CellTiter-Glo ATP luminescence, 48 h;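 note: NT is the 2HG producing partner of a matched IDH1 knockdown line; 0% = DMSO-treated cells and -100% = media-only wells without cells; nearly all actives have a fitted effect of over 55% in size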
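Luminescent CellTiter-Glo readout after 48 hours of compound exposure at 37 degrees C defined viability of HT-1080-NT cells. Activity was normalized to DMSO wells and cell-free media wells; concentration-response curves were fitted and assigned curve classes.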
* marks the source's active call; other numbers are inactive results; i = inactive; u = inconclusive; x = no result given; ! = repeats disagree. This is a sample that favours compounds with a hit; in the whole collection about 6.2% have one here. Calls come from the whole dose curve; as a rule, active = well fitted curve in the direction sought with a large enough effect; inconclusive = small, poorly fitted or top-dose-only effect, or another doubt; inactive = no such curve, though single readings can be large; an effect the other way counts as inactive or inconclusive. Potency is the fitted concentration of half-maximal effect.

SMILES	KB-3-1 cytotox	ATXN viability	KB-V1 cytotox	ATXN2 expr inh	HT1080 IDH1KD tx	HT1080-NT tox
C[C@@H]1CC[C@@]2(OC1)O[C@H]1C[C@H]3[C@@H]4CC=C5C[C@@H](O[C@@H]6O[C@H](CO)[C@@H](O[C@@H]7O[C@@H](C)[C@H](O)[C@@H](O)[C@@H]7O)[C@H](O)[C@@H]6O[C@@H]6O[C@@H](C)[C@H](O)[C@@H](O)[C@@H]6O)CC[C@]5(C)[C@@H]4CC[C@]3(C)[C@@H]1[C@H]2C	x	x	x	12.2µM*	x	x
CC(C)COC(=O)n1c(=O)oc2cc(S(=O)(=O)N3CCCCC3)ccc21	u	i	i	2.0%	u	u
CCCC1(CCC)C(=O)NC(=NCc2ccccc2)NC1=O	u	u	i	u	u	14.6µM*
NC(=O)c1ccsc1NC(=O)COC(=O)Cc1ccccc1	i	i	i	x	-5.1%	1.0%
COc1ccc(CCN(C)Cc2c(F)cccc2F)cc1OC	i	i	11.6µM*	3.6%	-19.7%	12.7%
CN(C)P(=O)(C(Cl)=C(N1CCCCC1)N1CCCCC1)N(C)C	i	u	i	u	12.6µM*	-28.4%
Nc1c(C(=O)NCc2ccco2)c2nc3ccccc3nc2n1Cc1ccc(F)cc1	i	i	i	u	u	16.4µM*
CCCCCSc1cc(OC)c(CCNC)cc1OC	i	i	i	-12.1%	20.6µM*	u
Cc1cc(/C=C/c2cccc3sc(C)[n+](CCCCI)c23)ccc1N(CCCl)CCCl	i	x	i	x	x	x
CN(C)C(=O)Oc1ccc(-c2cn3cc(Cl)ccc3n2)cc1	i	i	4.11µM*	0.0%	-11.1%	-1.8%
Cc1ccccc1C1=NCC(=O)N(CC(=O)NCc2ccco2)c2sc3c(c21)CCCC3	i	u	18.4µM*	u	-18.9%	0.0%
CC(C)Oc1ccc(CNC(=O)Oc2ccccc2)cc1	u	u	i	u	u	-2.8%
CCOC(=O)c1c(NC(=O)C(c2ccccc2)c2ccccc2)sc2c1C1CCN2CC1	u	i	23.1µM*	u	-0.6%	-23.8%
CC1=CC2OC3CC4OC(=O)C=CC=CC(=O)OCCC(C)C(O)C(=O)OCC2(CC1O)C4(C)C31CO1 (stereo not drawn)	0.146µM*	u	0.517µM*	u	x	0.206µM*
CCCOP(=O)(c1ccc(N(C)C)cc1)C(O)c1ccc(Cl)cc1Cl (stereo not drawn)	i	i	u	-23.7%	u	-1.5%
COc1ccc(NC(=O)CN2C3CCC2CC(O)(c2cccnc2)C3)cc1OC (stereo not drawn)	i	i	i	-1.8%	-3.9%	-1.7%
C[C@]12CCC(=O)C[C@@H]1CC[C@@H]1[C@@H]2CC[C@]2(C)[C@@H](O)CC[C@@H]12	i	i	16.4µM*	-2.7%	8.4%	u
O=C1NC(=O)N(Cc2ccccc2)C(=O)/C1=C/C=C/c1ccco1	14.6µM*	20µM*	i	u	u	u
COc1nc(C)nc(Cl)c1NC1=NCCN1	i	i	i	-9.6%	0.4%	u
c1ccc(CCN2CCCC2)cc1	i	x	i	x	x	x
COc1ccc(C[C@H]2c3cc(OC)c(OC)cc3CCN2C)cc1OC	x	i	x	x	x	x
Cc1cc(N2CCN(C(=O)c3ccco3)CC2)n2nc(-c3cccc(Cl)c3)cc2n1	u	x	u	20µM*	u	u
O=c1[nH]c2ccccc2n1C1CCN(C(CCc2ccccc2)c2nnnn2-c2ccc3c(c2)OCCO3)CC1 (stereo not drawn)	u	x	23.1µM*	7.94µM*	14.6µM*	13µM*
Cc1ccc(-n2c(O)c(/C=C/C=Nc3ccccc3)c(=O)[nH]c2=O)cc1	i	u	i	-1.8%	-1.7%	0.7%
Cc1cccc(N2CCN(C(=O)CCCCn3c(=O)[nH]c4ccsc4c3=O)CC2)c1C	i	u	i	u	x	x
SMILES	KB-3-1 cytotox	ATXN viability	KB-V1 cytotox	ATXN2 expr inh	HT1080 IDH1KD tx	HT1080-NT tox
CC1CCN(C(=O)Cn2c3ccccc3c3nc4n(c(=O)c32)CCCS4)CC1	i	u	i	-19.3%	-5.4%	-8.6%
COc1cc(C(=O)N/N=C/c2ccc(OC(=O)N3CCOCC3)cc2)cc(OC)c1OC	i	i	u	x	23.1µM*	u
C/C1=C\[C@@H](C)C/C=C/[C@H]2[C@@H]3O[C@]3(C)[C@@H](C)[C@H]3[C@H](Cc4c[nH]c5ccccc45)NC(=O)[C@]32C(=O)/C=C/C(=O)[C@@H]1O	i	31.6µM*	i	u	u	-22.2%
CCCCC[C@@H]1CCCCC[C@H](O)C[C@@H](O)[C@@H](O)/C=C/C(=O)O1	i	i	u	0.3%	-14.0%	-9.4%
NC(=S)c1cn(C2OC(CO)C(O)C2O)c2ncnc(N)c12 (stereo not drawn)	u	u	i	x	1.3µM*	u
Cc1cc(C(C#N)c2ccc(Cl)cc2)c(Cl)cc1NC(=O)c1cc(I)cc(I)c1O (stereo not drawn)	i	u	i	u	u	u
Nc1c(C(=O)NCCCc2ccccc2)c2nc3ccccc3nc2n1Cc1cccs1	u	i	14.6µM*	u	-26.5%	u
COc1ccc(-[n+]2c(-c3ccccc3)cc(-c3ccccc3)cc2-c2ccccc2)cc1	7.31µM*	u	i	u	7.31µM*	8.2µM*
Cn1c(=O)n(C)c2cc(CNCCc3ccccc3F)ccc21	i	i	i	-9.3%	x	x
C[C@]12C[C@H]3S[C@H]3C[C@@H]1CC[C@@H]1[C@@H]2CC[C@]2(C)[C@@H](O)CC[C@@H]12	x	i	x	x	x	x
Brc1ccc2c(c1)CN(CC1CCCCC1)Cc1cnnn1-2	i	i	18.4µM*	-4.4%	-27.8%	-22.5%
CC(=O)/C=C/c1ccccc1	i	i	i	4.0%	6.5%	13.0%
Cc1ccc2c(c1)C1CN(C)CCC1N2C(=O)c1ccco1 (stereo not drawn)	i	i	u	-8.6%	u	0.0%
CC(=O)OC1(C)CC(C)C(=O)C(C(O)CC2CC(=O)NC(=O)C2)C1 (stereo not drawn)	u	u	u	0.0299µM*	0.13µM*	1.64µM*
O=c1[nH]c(=O)n(Cc2ccccc2Cl)c(O)c1/C=C1/C=CC=N1	23.1µM*	i	i	-13.4%	5.8µM*	4.11µM*
C[C@H]1COC(=O)[C@@H](Cc2ccc(F)cc2)CC/C=C/C[C@@H](CC(=O)N(CCO)Cc2ccccc2)C(=O)N1	i	u	u	-13.7%	4.1%	-14.3%
CCn1nc(-c2cccs2)nc2c(=O)n(C)c(=O)nc1-2	u	i	u	6.0%	2.59µM*	3.26µM*
CCCC1(CCC)C(=O)NC(=Nc2ccccc2)NC1=O	i	i	i	3.3%	8.1%	8.4%
NCC(=O)c1ccc2ccccc2c1	i	x	i	x	x	x
